Screening data (PubChem BioAssay)
Hits are enriched below; roughly 0.93% of the tested compounds scored in any of these assays.
CIT2 TOR yeast: modulators of CIT2-GFP expression in yeast, primary screen, S. cerevisiae, GFP fusion, multiplex flow cytometry, MLPCN library | GFP response vs DMSO, % at 10 µM | 320,000 tested, 0.065% active | AID 2029, 2009 | S. cerevisiae CIT2-GFP strain, 3 h; 100 means same as DMSO wells;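 active = GFP response relative to DMSO above a set limit, near the screen mean plus 3 SD, cut at about 150% in these data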;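 note: ratio of well median GFP fluorescence to mean of DMSO wells on the plate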
LAP4 TOR yeast: modulators of LAP4-GFP expression in yeast, primary screen, S. cerevisiae, multiplex flow cytometry, MLPCN library. 3 h; median GFP as percent of DMSO wells. GFP response vs DMSO, % at 10 µM. 320,000 tested, 0.34% active. AID 2023, 2009;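 active = GFP response vs DMSO above a set limit, about the screen mean plus 3 SD, cut at about 150% in these data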
MEP2 TOR yeast: modulators of MEP2-GFP levels in yeast, primary screen, S. cerevisiae, multiplex flow cytometry, MLPCN library; S. cerevisiae MEP2-GFP strain, 3 h; 100% = DMSO control level; GFP response vs DMSO, % at 10 µM; 330,000 tested, 0.51% active;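 active = GFP response versus DMSO above a set limit, roughly screen mean plus 3 SD, cut at about 180% in these data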;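 note: median GFP fluorescence of the barcode-gated MEP2-GFP cells per well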
RPL19A-GFP yeast: RPL19A-GFP expression modulators in yeast, primary screen, cell-based, S. cerevisiae, multiplex flow cytometry, MLPCN; percent response vs DMSO, % at 10 µM; AID 2025, 2009; S. cerevisiae RPL19A-GFP strain, 3 h; hits give low values; 330,000 tested, 0.3% active;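 active = percent response vs DMSO below 50%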;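 note: median channel GFP fluorescence of the barcoded RPL19A-GFP strain; ratio of sample median GFP to plate DMSO average so 100% = DMSO; lower means less RPL19A-GFP as with rapamycin TOR inhibition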
AGP1 TOR yeast: modulators of AGP1-GFP expression in yeast TOR pathway, primary screen, cell-based, multiplex flow cytometry, S. cerevisiae, MLPCN library; 3 h; GFP as percent of DMSO wells; GFP response vs DMSO, % at 10 µM; 320,000 tested, 0.02% active; AID 2066, 2009;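 active = GFP response relative to DMSO above a set limit, near screen average plus 3 SD, cut at about 150% in these data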;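 note: median GFP channel fluorescence of the gated AGP1 strain per well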
LAP4-GFP pick2: LAP4-GFP expression modulators in yeast, confirmation, cell-based, second cherry pick, flow cytometry | shares compounds with LAP4 TOR yeast | S. cerevisiae LAP4-GFP strain, 3 h | GFP response vs DMSO, % at 10 µM | 590 tested, 20% active;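 active = GFP signal as percent of the solvent control above about 150%, meaning raised reporter expression, limit read from the data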;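 note: ratio of well median GFP fluorescence to plate DMSO mean so 100% = DMSO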
MEP2-GFP pick2: modulators of MEP2-GFP levels in yeast, confirmation, S. cerevisiae, flow cytometry GFP, second cherry picks; 590 tested, 10% active; shares compounds with LAP4 TOR yeast; AID 2622, 2010; GFP response vs DMSO, % at 10 µM; S. cerevisiae MEP2-GFP strain, 3 h;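 active = GFP signal above 150% of the solvent control wells, that is a rise of more than half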;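 note: median channel GFP fluorescence of all gated yeast cells per well; ratio of median GFP to plate DMSO average so 100% = DMSO level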
RPL19A GFP CP2: RPL19A-GFP modulators in TOR pathway yeast, confirmation, cell-based, S. cerevisiae, flow cytometry, second cherry pick; shares compounds with LAP4 TOR yeast; S. cerevisiae RPL19A-GFP strain, 3 h; hits give low values; 100% means same as DMSO wells; GFP response vs DMSO, % at 10 µM; 590 tested, 3% active; AID 2623, 2010;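 active = under 65% GFP response relative to DMSO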;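 note: median GFP channel fluorescence per well over the all cells gate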
CIT2-GFP pick2: modulators of CIT2-GFP expression in yeast, confirmation, flow cytometry, second cherry pick, single plex | shares compounds with LAP4 TOR yeast | S. cerevisiae CIT2-GFP strain, 3 h; DMSO control wells read 100% | GFP response vs DMSO, % at 10 µM | 590 tested, 8% active;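 active = GFP response vs DMSO above about 150%, limit read from the data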;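 note: median green fluorescence per well over all gated yeast cells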
AGP1 GFP CP2: AGP1-GFP expression modulators, hit retest, confirmation, cell-based, flow cytometry, S. cerevisiae, cherry pick set 2. shares compounds with LAP4 TOR yeast. S. cerevisiae AGP1-GFP strain, 3 h. percent response vs DMSO, % at 10 µM. 590 tested, under 10 active. AID 2643, 2010;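 active = over 150 percent of DMSO response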;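 note: median GFP channel fluorescence over all cells without mother daughter split; sample median GFP divided by mean DMSO control so 100% equals DMSO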
s288c autofluor: compound autofluorescence in yeast s288c, dose response, artefact control for yeast TOR pathway GFP screen, s288c strain | shares compounds with LAP4 TOR yeast | S. cerevisiae s288c, 520 nm autofluorescence, flow cytometry, 3 h; hits give high values; zero means same as solvent-only cells | fluorescence change (kMESF span) at 33 µM | 610 tested, under 10 active;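 active = fluorescence span over the dose series, or activity score, above about 33, limit read from the data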
Yeast autofl DR: autofluorescence of compounds in yeast s288c, dose response, artefact control for yeast TOR pathway GFP screen, primary hits, KU SAR, s288c parental. shares compounds with LAP4 TOR yeast. S. cerevisiae s288c parental, compound autofluorescence, flow cytometry, 3 h. fluorescence change (span) at 33 µM. 110 tested, under 10 active. AID 488829, 2010;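 active = fluorescence change span, or the activity score built from it, above 25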
TORC1 bypass gr: wild-type yeast growth inhibition sparing TORC1 bypass cells, mechanism study for yeast TOR pathway GFP screen, BY4741 wild type, TORC1 bypass strain; shares compounds with LAP4 TOR yeast; S. cerevisiae BY4741 spot growth rating, 48-72 h; hits give low values; growth rating (0-3) at 30 µM; 120 tested, under 10 active;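 active = growth rating at most 1 for wild type yeast while the TORC1 bypass strain still grows fully, rated 3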
Numbers without * were called inactive; · = not tested or not shown; [ ] = another dose, or the depositor's remark.

SMILES	CIT2 TOR yeast	LAP4 TOR yeast	MEP2 TOR yeast	RPL19A-GFP yeast	AGP1 TOR yeast	LAP4-GFP pick2	MEP2-GFP pick2	RPL19A GFP CP2	CIT2-GFP pick2	AGP1 GFP CP2	others
O=C(Nc1nc(-c2ccc(S(=O)(=O)N3CCCC3)cc2)cs1)c1cccs1	88.6	99.2	94.3	95.5	95.9	·	·	·	·	·
Cc1ccc(C2=NN(S(C)(=O)=O)C(c3ccc4c(c3)OCO4)C2)cc1 (centres undefined)	128.0	105.5	105.9	108.5	98.7	·	·	·	·	·	s288c autofluor=4.64
Cc1cccc(CN2C(=O)/C(=C\c3ccc(C(=O)NCCCN4CCN(C)CC4)cc3)Oc3ccccc32)c1	70.7	163.9*	90.5	90.8	81.7	135.3	104.8	89.5	101.5	92.5
CNc1nc(N)c([N+](=O)[O-])c(Nc2ccccc2OC)n1	114.4	125.5	103.3	97.1	103.5	·	·	·	·	·	Yeast autofl DR=0.42;TORC1 bypass gr=3
N#CCCn1c(SCC(=O)Nc2ccc(N3CCOCC3)cc2)nc2ccccc21	105.2	110.3	109.2	104.8	96.7	·	·	·	·	·
Cc1nc(Nc2nc3c(c(=O)[nH]2)CCC3)nc2ccccc12	71.2	93.5	109.0	65.0	66.6	117.2	111.8	74.5	104.3	100.5
Cc1cccc(NC(=O)c2nc[nH]c2C(=O)N[C@@H](C)C(=O)OC(C)(C)C)c1	76.6	160.3*	90.5	97.1	78.5	109.6	98.2	93.5	91.6	94.8
CC(=O)Nc1ccc(NC(=O)Cn2c(=O)n(-c3ccc(C)cc3)c(=O)c3oc4ccccc4c32)cc1	96.0	99.0	92.2	93.7	102.1	·	·	·	·	·
CC(=O)NN1C(=O)/C(=C\c2ccc(Br)o2)SC1=S	122.2	107.5	136.2	101.7	95.6	·	·	·	·	·
CC(=O)Nc1ccc(S(=O)(=O)NCCc2cn3nc(C)c(C)nc3n2)cc1	96.3	96.6	92.6	97.5	104.2	·	·	·	·	·
COc1ccc(OCCCC(=O)Nc2nc(-c3ccccn3)cs2)cc1	100.6	108.3	100.5	97.3	99.0	·	·	·	·	·
C=C1CC[C@@]23CC[C@]4(C)[C@@](OC2=O)([C@@H]3C1)[C@H]1O[C@H]1C1[C@@]2(C)CC[C@H](O)C(C)(C)C2CC[C@]14C (some centres undefined)	89.3	120.0	103.9	93.2	95.1	·	·	·	·	·
CNc1nc(N)c([N+](=O)[O-])c(NCC2CCCO2)n1 (centres undefined)	97.0	105.5	96.6	96.0	96.2	·	·	·	·	·	Yeast autofl DR=0.06;TORC1 bypass gr=3
CN(Cc1ccccc1C#N)S(=O)(=O)c1cccs1	102.5	98.7	106.0	110.3	100.9	·	·	·	·	·
CCCCSc1ncnc2[nH]ncc12	86.9	96.9	99.2	97.2	96.0	·	·	·	·	·
COCCN(CC(=O)Nc1cccc(C)c1C)C(=O)c1ccc(-n2cccn2)cc1	100.6	95.8	98.9	97.7	99.5	·	·	·	·	·
O=C(NC(=S)N(CCO)Cc1ccccc1)c1ccc(S(=O)(=O)N2CCCC2)cc1	101.2	112.9	103.4	100.1	106.8	·	·	·	·	·
COCCNc1nc(N)c([N+](=O)[O-])c(NCC2CCCO2)n1 (centres undefined)	98.8	93.3	96.2	99.5	98.3	·	·	·	·	·
CC(C)(C)n1nc(-c2ccc(Cl)cc2)c2c(N)ncnc21	42.9	181.7*	106.2	43.2*	82.7	·	·	·	·	·	s288c autofluor=-1;Yeast autofl DR=0.32;TORC1 bypass gr=3
CN1C(N)=NC(=O)/C1=C\c1ccc(Br)cc1	101.3	94.0	103.2	107.5	107.1	·	·	·	·	·
O=C(Nc1cccc(OCC(=O)N2CCOCC2)c1)c1cccc([N+](=O)[O-])c1	94.3	100.9	94.0	97.5	100.5	·	·	·	·	·
COc1ccc(C(=O)NCc2nnc(SCC(=O)c3ccc(F)cc3)n2C)cc1OC	83.8	97.8	92.8	89.5	90.9	·	·	·	·	·
CCCOc1ccc(C(=O)NNC(=S)NC(=O)CC)cc1	80.8	258.8*	106.8	89.5	86.9	·	·	·	·	·	s288c autofluor=1.43;Yeast autofl DR=0.93;TORC1 bypass gr=3
COC(=O)[C@H](Cc1ccccc1)NC(=O)c1ccc2ccccc2n1	89.1	85.0	92.7	95.8	90.2	·	·	·	·	·
CCOC(=O)C1=C(O)c2ccccc2C(=O)/C1=C\c1ccc(C)cc1	80.1	185.6*	111.4	81.6	72.3	186.5*	221.3*	100.0	161.7*	93.1	s288c autofluor=41.3*
Cc1cc(-c2cc(C(=O)NCc3ccccc3)on2)nc(S(C)(=O)=O)n1	88.1	102.7	98.0	95.1	97.1	101.9	98.2	100.7	100.7	99.3
C=CCC1(CC=C)CCCN1Cc1nc(COc2ccccc2)no1	98.0	100.2	107.4	98.3	104.8	·	·	·	·	·
Cc1cccc(N=Nc2ccc(O)c3ncccc23)c1	99.1	165.4*[may fluoresce green]	95.7	99.3	101.7	200.4*	129.3	104.0	130.7	108.0	s288c autofluor=1.6
N#Cc1nccnc1S(=O)(=O)c1cccs1	66.7	250.5*	76.8	66.8	85.9	·	·	·	·	·	s288c autofluor=0.61
Cc1ccc(NC(=O)N2CCCC2C(=O)NCC2CCCCC2)cc1 (centres undefined)	104.4	89.6	106.6	103.3	100.3	·	·	·	·	·
